In PubChem BioAssay AID504710 (Sanford-Burnham Center for Chemical Genomics, 2011):
Activity calls are given as the source filed them.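 Rule for the calls: active = inhibition reaching about 16% in any single replicate (limit read from the data); inactive = the rest.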

biological target: Hexokinase HKDC1 (Homo sapiens) (UniProt Q2TB90); test: compounds lowering human HKDC1 activity – biochemical, single concentration, confirmation (AID 504710); conditions: recombinant HKDC1, G6PDH/diaphorase/resazurin fluorescence; at 20 µM; hits give high values
Sequence (Q2TB90 whole entry, looked up): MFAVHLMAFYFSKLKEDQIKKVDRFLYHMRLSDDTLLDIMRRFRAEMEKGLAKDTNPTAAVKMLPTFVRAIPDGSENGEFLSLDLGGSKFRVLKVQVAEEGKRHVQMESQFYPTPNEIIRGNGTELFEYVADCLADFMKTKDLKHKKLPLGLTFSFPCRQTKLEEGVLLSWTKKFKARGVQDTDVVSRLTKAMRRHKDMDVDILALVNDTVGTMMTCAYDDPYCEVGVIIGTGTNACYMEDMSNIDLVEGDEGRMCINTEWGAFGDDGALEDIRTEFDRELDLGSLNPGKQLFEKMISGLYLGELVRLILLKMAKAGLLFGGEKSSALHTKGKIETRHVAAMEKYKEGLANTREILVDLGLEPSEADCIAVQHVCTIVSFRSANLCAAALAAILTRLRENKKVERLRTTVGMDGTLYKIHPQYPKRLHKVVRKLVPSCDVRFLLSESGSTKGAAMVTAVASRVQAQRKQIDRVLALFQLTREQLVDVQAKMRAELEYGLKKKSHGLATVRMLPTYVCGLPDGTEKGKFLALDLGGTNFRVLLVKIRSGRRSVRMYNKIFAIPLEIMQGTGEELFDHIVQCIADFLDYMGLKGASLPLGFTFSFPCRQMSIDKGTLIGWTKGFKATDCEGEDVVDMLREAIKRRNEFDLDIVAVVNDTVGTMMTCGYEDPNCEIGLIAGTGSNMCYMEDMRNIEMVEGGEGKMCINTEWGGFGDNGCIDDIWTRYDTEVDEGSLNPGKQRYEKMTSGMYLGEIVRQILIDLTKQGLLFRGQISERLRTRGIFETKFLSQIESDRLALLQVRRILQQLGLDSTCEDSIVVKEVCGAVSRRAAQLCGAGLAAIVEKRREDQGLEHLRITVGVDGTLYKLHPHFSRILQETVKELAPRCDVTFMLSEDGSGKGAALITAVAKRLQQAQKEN

inhibition, active:
COC(=O)c1ccc(NC(=O)CSc2n[nH]c(-c3ccncc3)n2)cc1 43%
CCOC(=O)/C=C(\C)Sc1cc(O)c2ccccc2c1O 53.6%
Cc1cccc(C)c1Nc1nnc(SCc2cn3cccc(C)c3n2)s1 54.1%
Cc1ccc(C(=O)c2c(C)oc3c2C(=O)C(=O)c2ccccc2-3)cc1 46.2%
CCOC(=O)C1=C(Cc2ccc(OC)cc2)C(=O)c2ccccc2C1=O 55.8%
Cc1ccccc1NC1=C/C(=N\S(=O)(=O)c2ccc(C(=O)O)cc2)c2ccccc2C1=O 71.3%
Cc1oc2c(c1C(=O)c1ccccc1)C(=O)C(=O)c1ccccc1-2 51.8%
COC1=C(Br)C(=O)c2ncccc2C1=O 64.7%
Cc1nc2c(c(=O)c3ccccc3n2C)c(=O)n1-c1ccccc1 56%
COc1ccc(NC(=O)CSc2ccc(-c3cccnc3)nn2)c(OC)c1 38.8%
COC1=CC(=O)C=C(OC)C1=O 75.2%
O=C(O)CSc1cc(NS(=O)(=O)c2cccc([N+](=O)[O-])c2)c2ccccc2c1O 47.9%
O=C1C(Cl)=C(N2CCC(C(=O)O)CC2)C(=O)c2ccccc21 57.2%
COc1cc(/C=C(\C#N)c2nc3ccc(C)cc3[nH]2)cc([N+](=O)[O-])c1O 42.2%
CCOC(=O)C1=C(c2ccc(OC)cc2)C(=O)c2ccccc2C1=O 75%
O=C1C=CC(=O)c2c(O)c(CO)c(CO)c(O)c21 39.3%
CCCc1nc2oc3c(NCCOCCO)ncnc3c2c2c1COC(C)(C)C2 41.7%
CC(=O)Nc1ccc(NC2=C/C(=N/S(=O)(=O)c3cccs3)c3ccccc3C2=O)cc1 51.9%
COc1ccc(OC)c2[nH]c(=O)c(CCNC(=O)c3cc4ccccc4o3)cc12 59.6%
COc1ccc(N2C3=C(CC4=C2CCCC4=O)C(=O)CCC3)cc1 47.1%
CC(C)(C=O)C1=CC(=O)c2ccccc2C1=O 41.2%
COc1ccc(S(=O)(=O)Nc2ccc(O)c3ccccc23)cc1 51.2%
N#Cc1c(SCC(=O)Nc2nc3ccc(Br)cc3s2)sc2c(O)cc(=O)[nH]c12 44.9%
O=C(O)c1cc(O)c2c(c1)[C@H]([C@H]1c3cc(C(=O)O)cc(O)c3C(=O)c3c(O[C@@H]4O[C@H](CO)[C@@H](O)[C@H](O)[C@H]4O)cccc31)c1cccc(OC3O[C@H](CO)[C@@H](O)[C@H](O)[C@H]3O)c1C2=O (some centres not stated) 52.1%
O=C1C(Nc2ccc(O)cc2)=C/C(=N/S(=O)(=O)c2cccs2)c2ccccc21 56.9%
CCc1nc2c(c(=O)c3ccccc3n2C)c(=O)n1-c1ccc(F)cc1 72.7%
O=C1c2ccccc2-c2onc3ccc(Oc4ccccc4)c1c23 28.2%

inhibition, inactive:
CC12CCC(C(=O)N/N=C/c3ccc(O)cc3O)(OC1=O)C2(C)C (configuration not stated) -34.9%
COC(=O)c1c(NC(C)=O)sc(Cc2ccccc2)c1C -37.8%
COc1cc(SC#N)ccc1N=Cc1c(C)[nH]n(-c2ccc(Cl)cc2)c1=O -38.2%
COc1ccccc1NC(=S)NN=C(C)c1ccccn1 -61%
Fc1ccc(N=C2NN=C(c3cc(F)ccc3F)CS2)cc1 -132%
O=S(=O)(NC1c2cccc3cccc(c23)C1N1CCNCC1)c1ccccc1 (configuration not stated) -94.7%
Cn1c(-c2ccccc2)c(C(=O)CC#N)c2ccccc21 -42%
O=S(=O)(NC1c2cccc3cccc(c23)C1N1CCN(CCO)CC1)c1ccccc1 (configuration not stated) -118%
CC(=NNC(=S)Nc1cccc(C)c1)c1ccccn1 -60.1%
Cn1cnnc1SC1c2cccc3cccc(c23)C1NS(=O)(=O)c1ccccc1 (configuration not stated) -64%
